{"source": "paper PMC11006913", "assay_in_all_cases": "PBM; 200 nM protein, PBS", "settings_in_all_cases": "dsDNA, one strand shown", "key": {"VENTX [1]": {"target": "T1, VENTX (Homo sapiens, UniProt O95231 78-163, R121Q)", "T1 sequence": "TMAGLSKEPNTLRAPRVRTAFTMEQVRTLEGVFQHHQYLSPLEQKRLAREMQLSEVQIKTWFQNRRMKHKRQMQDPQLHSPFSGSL"}, "HOXC9 [2]": {"target": "HOXC9 (Homo sapiens, UniProt P31274 178-260, K195R)", "sequence (P31274 178-260 K195R)": "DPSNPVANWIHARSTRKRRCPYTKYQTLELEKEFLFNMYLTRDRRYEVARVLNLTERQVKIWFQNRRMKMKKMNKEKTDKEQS"}, "VENTX [3]": {"target": "T2, VENTX (Homo sapiens, UniProt O95231 78-163)", "T2 sequence": "T1 sequence with Q44R"}, "VENTX [4]": {"target": "T3, VENTX (Homo sapiens, UniProt O95231 78-163, Y115F)", "T3 sequence": "T1 sequence with Y38F, Q44R"}, "HOXB6 [5]": {"target": "HOXB6 (Homo sapiens, UniProt P17509 132-218, K202E)", "sequence (P17509 132-218 K202E)": "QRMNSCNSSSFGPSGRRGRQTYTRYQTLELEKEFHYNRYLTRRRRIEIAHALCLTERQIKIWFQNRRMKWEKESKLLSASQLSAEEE"}, "HOXC9 [6]": {"target": "HOXC9 (Homo sapiens, UniProt P31274 178-260)", "sequence (P31274 178-260)": "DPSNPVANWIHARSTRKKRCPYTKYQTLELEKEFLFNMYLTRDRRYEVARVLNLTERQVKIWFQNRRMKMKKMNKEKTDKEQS"}, "HOXC9 [7]": {"target": "HOXC9 (Homo sapiens, UniProt P31274 178-260, R193K)", "sequence (P31274 178-260 R193K)": "as the sequence (P31274 178-260) above, with R16K counted along it"}, "VAX1 [8]": {"target": "VAX1 (Homo sapiens, UniProt Q5SQQ9 86-172)", "sequence (Q5SQQ9 86-172)": "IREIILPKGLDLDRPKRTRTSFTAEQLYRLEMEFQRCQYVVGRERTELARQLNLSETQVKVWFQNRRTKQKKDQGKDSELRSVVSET"}, "HOXC9 [9]": {"target": "HOXC9 (Homo sapiens, UniProt P31274 178-260, R222W)", "sequence (P31274 178-260 R222W)": "as the sequence (P31274 178-260) above, with R45W counted along it"}, "VAX1 [10]": {"target": "VAX1 (Homo sapiens, UniProt Q5SQQ9 86-172, T142I)", "sequence (Q5SQQ9 86-172 T142I)": "as the sequence (Q5SQQ9 86-172) above, with T57I counted along it"}, "VAX1 [11]": {"target": "VAX1 (Homo sapiens, UniProt Q5SQQ9 86-172, K157R)", "sequence (Q5SQQ9 86-172 K157R)": "as the sequence (Q5SQQ9 86-172) above, with K72R counted along it"}, "HOXB6 [12]": {"target": "HOXB6 (Homo sapiens, UniProt P17509 132-218)", "sequence (P17509 132-218)": "as the sequence (P17509 132-218 K202E) above, with E71K counted along it"}, "HOXB9 [13]": {"target": "HOXB9 (Homo sapiens, UniProt P17482 171-250, T197M)", "sequence (P17482 171-250 T197M)": "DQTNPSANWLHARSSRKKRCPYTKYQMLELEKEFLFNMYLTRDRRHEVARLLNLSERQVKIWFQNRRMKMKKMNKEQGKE"}, "HOXB9 [14]": {"target": "HOXB9 (Homo sapiens, UniProt P17482 171-250)", "sequence (P17482 171-250)": "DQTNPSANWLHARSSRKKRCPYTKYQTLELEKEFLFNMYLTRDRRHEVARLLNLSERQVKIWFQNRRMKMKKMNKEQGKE"}, "ALX3 [15]": {"target": "ALX3 (Homo sapiens, UniProt O95076 139-225, N203Q)", "sequence (O95076 139-225 N203Q)": "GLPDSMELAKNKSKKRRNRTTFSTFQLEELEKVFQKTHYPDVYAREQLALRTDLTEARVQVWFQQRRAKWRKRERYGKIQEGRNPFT"}, "ALX3 [16]": {"target": "ALX3 (Homo sapiens, UniProt O95076 139-225)", "sequence (O95076 139-225)": "as the sequence (O95076 139-225 N203Q) above, with Q65N counted along it"}, "ALX3 [17]": {"target": "ALX3 (Homo sapiens, UniProt O95076 139-225, L168Q)", "sequence (O95076 139-225 L168Q)": "as the sequence (O95076 139-225 N203Q) above, with L30Q, Q65N counted along it"}, "HOXB9 [18]": {"target": "HOXB9 (Homo sapiens, UniProt P17482 171-250, R186Q)", "sequence (P17482 171-250 R186Q)": "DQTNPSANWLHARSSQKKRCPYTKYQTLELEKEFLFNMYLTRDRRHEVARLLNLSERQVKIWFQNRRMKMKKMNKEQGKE"}, "ALX3 [19]": {"target": "ALX3 (Homo sapiens, UniProt O95076 139-225, L168V)", "sequence (O95076 139-225 L168V)": "as the sequence (O95076 139-225 N203Q) above, with L30V, Q65N counted along it"}, "ALX3 [20]": {"target": "ALX3 (Homo sapiens, UniProt O95076 139-225, N203S)", "sequence (O95076 139-225 N203S)": "as the sequence (O95076 139-225 N203Q) above, with Q65S counted along it"}, "ALX4 [21]": {"target": "ALX4 (Homo sapiens, UniProt Q9H161 200-286)", "sequence (Q9H161 200-286)": "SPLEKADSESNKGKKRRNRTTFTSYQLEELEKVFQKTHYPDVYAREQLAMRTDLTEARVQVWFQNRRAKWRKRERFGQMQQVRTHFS"}, "ALX4 [22]": {"target": "ALX4 (Homo sapiens, UniProt Q9H161 200-286, Q225E)", "sequence (Q9H161 200-286 Q225E)": "as the sequence (Q9H161 200-286) above, with Q26E counted along it"}, "HOXA2 [23]": {"target": "HOXA2 (Homo sapiens, UniProt O43364 129-215, R185T)", "sequence (O43364 129-215 R185T)": "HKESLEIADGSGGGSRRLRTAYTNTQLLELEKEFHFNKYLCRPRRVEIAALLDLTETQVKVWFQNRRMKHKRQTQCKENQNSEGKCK"}, "HOXA2 [24]": {"target": "HOXA2 (Homo sapiens, UniProt O43364 129-215, R185K)", "sequence (O43364 129-215 R185K)": "as the sequence (O43364 129-215 R185T) above, with T57K counted along it"}, "HOXA2 [25]": {"target": "HOXA2 (Homo sapiens, UniProt O43364 129-215, Y150S)", "sequence (O43364 129-215 Y150S)": "as the sequence (O43364 129-215 R185T) above, with Y22S, T57R counted along it"}, "HOXA2 [26]": {"target": "HOXA2 (Homo sapiens, UniProt O43364 129-215)", "sequence (O43364 129-215)": "as the sequence (O43364 129-215 R185T) above, with T57R counted along it"}, "PAX4 [27]": {"target": "T4, PAX4 (Homo sapiens, UniProt O43316 9-242, R200K)", "T4 sequence": "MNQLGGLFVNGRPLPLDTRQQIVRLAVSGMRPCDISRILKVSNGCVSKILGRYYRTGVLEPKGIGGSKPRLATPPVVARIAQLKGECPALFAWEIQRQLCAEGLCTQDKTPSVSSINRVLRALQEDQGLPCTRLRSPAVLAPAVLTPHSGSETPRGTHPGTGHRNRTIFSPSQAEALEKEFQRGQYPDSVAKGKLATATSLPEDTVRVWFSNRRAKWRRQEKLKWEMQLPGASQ"}, "PAX4 [28]": {"target": "T5, PAX4 (Homo sapiens, UniProt O43316 9-242, R227W)", "T5 sequence": "T4 sequence with K192R, R219W"}}, "note": "Where a chain is given by its changes, count along the chain named."}
{"sequence": "GGGGTACC", "values": [{"measurement": "binding signal", "setting": "VENTX [1]", "result": "8.08 upbm affinity estimate (log intensity, higher = more binding, comparable within an allelic series)"}, {"measurement": "binding signal", "setting": "HOXC9 [2]", "result": "9.78 upbm affinity estimate (log intensity, higher = more binding, comparable within an allelic series)"}, {"measurement": "binding signal", "setting": "VENTX [3]", "result": "8.11 upbm affinity estimate (log intensity, higher = more binding, comparable within an allelic series)"}, {"measurement": "binding signal", "setting": "VENTX [4]", "result": "7.99 upbm affinity estimate (log intensity, higher = more binding, comparable within an allelic series)"}, {"measurement": "binding signal", "setting": "HOXB6 [5]", "result": "9.07 upbm affinity estimate (log intensity, higher = more binding, comparable within an allelic series)"}, {"measurement": "binding signal", "setting": "HOXC9 [6]", "result": "9.67 upbm affinity estimate (log intensity, higher = more binding, comparable within an allelic series)"}, {"measurement": "binding signal", "setting": "HOXC9 [7]", "result": "9.47 upbm affinity estimate (log intensity, higher = more binding, comparable within an allelic series)"}, {"measurement": "binding signal", "setting": "VAX1 [8]", "result": "7.1 upbm affinity estimate (log intensity, higher = more binding, comparable within an allelic series)"}, {"measurement": "binding signal", "setting": "HOXC9 [9]", "result": "9.69 upbm affinity estimate (log intensity, higher = more binding, comparable within an allelic series)"}, {"measurement": "binding signal", "setting": "VAX1 [10]", "result": "7.26 upbm affinity estimate (log intensity, higher = more binding, comparable within an allelic series)"}, {"measurement": "binding signal", "setting": "VAX1 [11]", "result": "7.1 upbm affinity estimate (log intensity, higher = more binding, comparable within an allelic series)"}, {"measurement": "binding signal", "setting": "HOXB6 [12]", "result": "9.04 upbm affinity estimate (log intensity, higher = more binding, comparable within an allelic series)"}]}
{"sequence": "GACCCAGC", "values": [{"measurement": "binding signal", "setting": "VENTX [1]", "result": "8.18 upbm affinity estimate (log intensity, higher = more binding, comparable within an allelic series)"}, {"measurement": "binding signal", "setting": "HOXB9 [13]", "result": "8.5 upbm affinity estimate (log intensity, higher = more binding, comparable within an allelic series)"}, {"measurement": "binding signal", "setting": "VENTX [3]", "result": "8.16 upbm affinity estimate (log intensity, higher = more binding, comparable within an allelic series)"}, {"measurement": "binding signal", "setting": "VENTX [4]", "result": "8.12 upbm affinity estimate (log intensity, higher = more binding, comparable within an allelic series)"}, {"measurement": "binding signal", "setting": "HOXB9 [14]", "result": "8.47 upbm affinity estimate (log intensity, higher = more binding, comparable within an allelic series)"}, {"measurement": "binding signal", "setting": "ALX3 [15]", "result": "7.75 upbm affinity estimate (log intensity, higher = more binding, comparable within an allelic series)"}, {"measurement": "binding signal", "setting": "ALX3 [16]", "result": "7.56 upbm affinity estimate (log intensity, higher = more binding, comparable within an allelic series)"}, {"measurement": "binding signal", "setting": "ALX3 [17]", "result": "7.85 upbm affinity estimate (log intensity, higher = more binding, comparable within an allelic series)"}, {"measurement": "binding signal", "setting": "HOXB9 [18]", "result": "8.49 upbm affinity estimate (log intensity, higher = more binding, comparable within an allelic series)"}, {"measurement": "binding signal", "setting": "ALX3 [19]", "result": "7.79 upbm affinity estimate (log intensity, higher = more binding, comparable within an allelic series)"}, {"measurement": "binding signal", "setting": "ALX3 [20]", "result": "7.8 upbm affinity estimate (log intensity, higher = more binding, comparable within an allelic series)"}]}
{"sequence": "AATGTATC", "values": [{"measurement": "binding signal", "setting": "VENTX [1]", "result": "9.76 upbm affinity estimate (log intensity, higher = more binding, comparable within an allelic series)"}, {"measurement": "binding signal", "setting": "VENTX [3]", "result": "10.1 upbm affinity estimate (log intensity, higher = more binding, comparable within an allelic series)"}]}
{"sequence": "AAGTAAAC", "values": [{"measurement": "binding signal", "setting": "VENTX [1]", "result": "9.37 upbm affinity estimate (log intensity, higher = more binding, comparable within an allelic series)"}, {"measurement": "binding signal", "setting": "VENTX [3]", "result": "9.73 upbm affinity estimate (log intensity, higher = more binding, comparable within an allelic series)"}]}
{"sequence": "CACGGGGG", "values": [{"measurement": "binding signal", "setting": "VENTX [1]", "result": "7.84 upbm affinity estimate (log intensity, higher = more binding, comparable within an allelic series)"}, {"measurement": "binding signal", "setting": "HOXB9 [13]", "result": "8.4 upbm affinity estimate (log intensity, higher = more binding, comparable within an allelic series)"}, {"measurement": "binding signal", "setting": "VENTX [3]", "result": "7.81 upbm affinity estimate (log intensity, higher = more binding, comparable within an allelic series)"}, {"measurement": "binding signal", "setting": "ALX4 [21]", "result": "7.67 upbm affinity estimate (log intensity, higher = more binding, comparable within an allelic series)"}, {"measurement": "binding signal", "setting": "VENTX [4]", "result": "7.86 upbm affinity estimate (log intensity, higher = more binding, comparable within an allelic series)"}, {"measurement": "binding signal", "setting": "ALX4 [22]", "result": "7.96 upbm affinity estimate (log intensity, higher = more binding, comparable within an allelic series)"}, {"measurement": "binding signal", "setting": "HOXA2 [23]", "result": "7.01 upbm affinity estimate (log intensity, higher = more binding, comparable within an allelic series)"}, {"measurement": "binding signal", "setting": "HOXB9 [14]", "result": "8.3 upbm affinity estimate (log intensity, higher = more binding, comparable within an allelic series)"}, {"measurement": "binding signal", "setting": "HOXA2 [24]", "result": "10.1 upbm affinity estimate (log intensity, higher = more binding, comparable within an allelic series)"}, {"measurement": "binding signal", "setting": "VAX1 [8]", "result": "7.17 upbm affinity estimate (log intensity, higher = more binding, comparable within an allelic series)"}, {"measurement": "binding signal", "setting": "HOXB9 [18]", "result": "8.26 upbm affinity estimate (log intensity, higher = more binding, comparable within an allelic series)"}, {"measurement": "binding signal", "setting": "VAX1 [10]", "result": "7.14 upbm affinity estimate (log intensity, higher = more binding, comparable within an allelic series)"}, {"measurement": "binding signal", "setting": "HOXA2 [25]", "result": "10.4 upbm affinity estimate (log intensity, higher = more binding, comparable within an allelic series)"}, {"measurement": "binding signal", "setting": "HOXA2 [26]", "result": "7.04 upbm affinity estimate (log intensity, higher = more binding, comparable within an allelic series)"}, {"measurement": "binding signal", "setting": "VAX1 [11]", "result": "7.08 upbm affinity estimate (log intensity, higher = more binding, comparable within an allelic series)"}]}
{"sequence": "ACGCATTA", "values": [{"measurement": "binding signal", "setting": "VENTX [1]", "result": "10.4 upbm affinity estimate (log intensity, higher = more binding, comparable within an allelic series)"}, {"measurement": "binding signal", "setting": "HOXC9 [2]", "result": "11.2 upbm affinity estimate (log intensity, higher = more binding, comparable within an allelic series)"}, {"measurement": "binding signal", "setting": "PAX4 [27]", "result": "11.6 upbm affinity estimate (log intensity, higher = more binding, comparable within an allelic series)"}, {"measurement": "binding signal", "setting": "HOXC9 [6]", "result": "11.2 upbm affinity estimate (log intensity, higher = more binding, comparable within an allelic series)"}, {"measurement": "binding signal", "setting": "HOXC9 [7]", "result": "11.2 upbm affinity estimate (log intensity, higher = more binding, comparable within an allelic series)"}, {"measurement": "binding signal", "setting": "PAX4 [28]", "result": "10.9 upbm affinity estimate (log intensity, higher = more binding, comparable within an allelic series)"}]}
{"sequence": "ACTCGTTA", "values": [{"measurement": "binding signal", "setting": "VENTX [1]", "result": "9.91 upbm affinity estimate (log intensity, higher = more binding, comparable within an allelic series)"}]}
